Screen size: about 5,500 compounds; about 2,000 (36%) were called active. Not shown: some 18% with an inconclusive outcome. Rule as the data show it: active = normalized growth mostly below about 0.91 (no sharp cut-off); inconclusive = no clear call, values can overlap the other calls; inactive = mostly above about 0.92. The list shows a part of the results.
Test: chemical genetic growth profiling, strain panel (AID 1159580);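 also: tested at 20 µM; growth read once vehicle control cultures reached saturation at 30 °C; 1 = growth at the plate median or of vehicle wells; lower values mean less growth of the strain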
Conditions: growth OD
[1] = S. cerevisiae deletion strains, locus YDR150W, strain NUM1, stronger effect = lower value
[2] = S. cerevisiae deletion strains, locus YGR078C, strain PAC10, stronger effect = lower value
[3] = S. cerevisiae deletion strains, locus YMR307W, strain GAS1, stronger effect = lower value
[4] = S. cerevisiae deletion strains, locus YNL153C, strain GIM3, stronger effect = lower value
[5] = S. cerevisiae deletion strains, locus YNL322C, strain KRE1, stronger effect = lower value

Measured: normalized growth

O=C(O)CCC(=O)N1CCCC1C(=O)O (stereo not given)
inactive: S. cerevisiae deletion strains, locus YAL040C, strain CLN3, stronger effect = lower value 1.03 | S. cerevisiae deletion strains, locus YCL061C, strain MRC1 (second series), stronger effect = lower value 1 | [1] 0.998 | S. cerevisiae deletion strains, locus YDR363W, strain ESC2, stronger effect = lower value 1.02 | S. cerevisiae deletion strains, locus YER002W, strain NOP16, stronger effect = lower value 1.01 | [2] 0.979 | S. cerevisiae deletion strains, locus YJR075W, strain HOC1, stronger effect = lower value 1.03 | S. cerevisiae deletion strains, locus YMR263W, strain SAP30, stronger effect = lower value 1.01 | [3] 0.972 | S. cerevisiae deletion strains, locus YNL128W, strain TEP1, stronger effect = lower value 0.999 | [4] 1.24 | S. cerevisiae deletion strains, locus YNL175C, strain NOP13, stronger effect = lower value 0.991 | S. cerevisiae deletion strains, locus YNL197C, strain WHI3, stronger effect = lower value 0.993 | S. cerevisiae deletion strains, locus YNL224C, strain SQS1, stronger effect = lower value 0.992 | [5] 1.02 | S. cerevisiae deletion strains, locus YOR083W, strain WHI5 (second series), stronger effect = lower value 0.989

O=C(O)c1cc(O)ccc1O
inactive: S. cerevisiae deletion strains, locus YAL013W, strain DEP1, stronger effect = lower value 0.986 | S. cerevisiae deletion strains, locus YBR021W, strain FUR4, stronger effect = lower value 0.948 | S. cerevisiae deletion strains, locus YBR229C, strain ROT2, stronger effect = lower value 0.992 | S. cerevisiae deletion strains, locus YCL029C, strain bik1, stronger effect = lower value 0.994 | S. cerevisiae deletion strains, locus YDL035C, strain GPR1, stronger effect = lower value 0.995 | S. cerevisiae deletion strains, locus YDL074C, strain BRE1, stronger effect = lower value 0.978 | S. cerevisiae deletion strains, locus YDL101C, strain DUN1, stronger effect = lower value 0.999 | S. cerevisiae deletion strains, locus YDL185W, strain tfp1, stronger effect = lower value 1 | S. cerevisiae deletion strains, locus YDL192W, strain arf1, stronger effect = lower value 0.993 | S. cerevisiae deletion strains, locus YDR101C, strain arx1, stronger effect = lower value 0.965 | [1] 0.993 | S. cerevisiae deletion strains, locus YDR162C, strain NBP2, stronger effect = lower value 1.01 | S. cerevisiae deletion strains, locus YDR318W, strain mcm21, stronger effect = lower value 1.01 | S. cerevisiae deletion strains, locus YDR388W, stronger effect = lower value 0.989 | S. cerevisiae deletion strains, locus YDR502C, strain sam2, stronger effect = lower value 0.989 | S. cerevisiae deletion strains, locus YEL061C, strain CIN8, stronger effect = lower value 0.998 | S. cerevisiae deletion strains, locus YER110C, stronger effect = lower value 0.981 | S. cerevisiae deletion strains, locus YER155C, strain BEM2, stronger effect = lower value 0.996 | S. cerevisiae deletion strains, locus YER167W, strain BCK2, stronger effect = lower value 0.988 | S. cerevisiae deletion strains, locus YGL078C, strain dbp3, stronger effect = lower value 0.988 | S. cerevisiae deletion strains, locus YGL086W, strain mad1, stronger effect = lower value 0.975 | S. cerevisiae deletion strains, locus YGL248W, strain PDE1, stronger effect = lower value 1.02 | [2] 1.02 | S. cerevisiae deletion strains, locus YGR135W, strain pre9, stronger effect = lower value 1.01 | S. cerevisiae deletion strains, locus YGR252W, strain gcn5, stronger effect = lower value 1.12 | S. cerevisiae deletion strains, locus YHR030C, strain SLT2, stronger effect = lower value 0.989 | S. cerevisiae deletion strains, locus YHR079C, strain IRE1 (second series), stronger effect = lower value 0.986 | S. cerevisiae deletion strains, locus YHR094C, strain hxt1, stronger effect = lower value 0.99 | S. cerevisiae deletion strains, locus YHR129C, strain ARP1, stronger effect = lower value 0.994 | S. cerevisiae deletion strains, locus YHR200W, strain rpn10, stronger effect = lower value 0.989 | S. cerevisiae deletion strains, locus YIL066C, strain RNR3, stronger effect = lower value 0.985 | S. cerevisiae deletion strains, locus YIL073C, strain SPO22, stronger effect = lower value 0.976 | S. cerevisiae deletion strains, locus YIL125W, strain kgd1, stronger effect = lower value 0.987 | S. cerevisiae deletion strains, locus YIR030C, strain dcg1, stronger effect = lower value 1 | S. cerevisiae deletion strains, locus YJL095W, strain BCK1, stronger effect = lower value 1.03 | S. cerevisiae deletion strains, locus YJL134W, strain LCB3, stronger effect = lower value 0.984 | S. cerevisiae deletion strains, locus YJL168C, strain set2, stronger effect = lower value 0.998 | S. cerevisiae deletion strains, locus YJL187C, strain SWE1 (second series), stronger effect = lower value 1.01 | S. cerevisiae deletion strains, locus YJR043C, strain POL32, stronger effect = lower value 1.01 | S. cerevisiae deletion strains, locus YKL009W, strain mrt4, stronger effect = lower value 0.964 | S. cerevisiae deletion strains, locus YKL068W, stronger effect = lower value 0.992 | S. cerevisiae deletion strains, locus YKL085W, strain MDH1 (second series), stronger effect = lower value 1 | S. cerevisiae deletion strains, locus YKL085W, strain MDH1, stronger effect = lower value 1 | S. cerevisiae deletion strains, locus YKL190W, strain CNB1, stronger effect = lower value 0.997 | S. cerevisiae deletion strains, locus YKR001C, strain vps1, stronger effect = lower value 0.985 | S. cerevisiae deletion strains, locus YLR039C, strain RIC1, stronger effect = lower value 1.05 | S. cerevisiae deletion strains, locus YLR058C, strain SHM2, stronger effect = lower value 1 | S. cerevisiae deletion strains, locus YLR102C, strain apc9, stronger effect = lower value 0.987 | S. cerevisiae deletion strains, locus YLR262C, strain YPT6, stronger effect = lower value 1.05 | S. cerevisiae deletion strains, locus YLR268W, strain sec22, stronger effect = lower value 0.986 | S. cerevisiae deletion strains, locus YLR330W, strain CHS5, stronger effect = lower value 0.991 | S. cerevisiae deletion strains, locus YLR342W, strain FKS1 (second series), stronger effect = lower value 0.95 | S. cerevisiae deletion strains, locus YLR371W, strain rom2, stronger effect = lower value 0.989 | S. cerevisiae deletion strains, locus YLR418C, strain cdc73, stronger effect = lower value 1.05 | S. cerevisiae deletion strains, locus YML016C, strain PPZ1, stronger effect = lower value 0.995 | S. cerevisiae deletion strains, locus YML032C, strain rad52, stronger effect = lower value 1.01 | S. cerevisiae deletion strains, locus YML124C, strain tub3, stronger effect = lower value 1 | S. cerevisiae deletion strains, locus YMR078C, strain ctf18, stronger effect = lower value 0.992 | S. cerevisiae deletion strains, locus YMR223W, strain ubp8, stronger effect = lower value 1.04 | [3] 1.07 | S. cerevisiae deletion strains, locus YNL067W, strain RPL9B, stronger effect = lower value 1.01 | [4] 1.02 | S. cerevisiae deletion strains, locus YNL233W, strain BNI4, stronger effect = lower value 1 | S. cerevisiae deletion strains, locus YNL250W, strain rad50, stronger effect = lower value 0.976 | S. cerevisiae deletion strains, locus YNL271C, strain bni1, stronger effect = lower value 0.994 | S. cerevisiae deletion strains, locus YNL298W, strain CLA4, stronger effect = lower value 0.994 | S. cerevisiae deletion strains, locus YNL307C, strain MCK1, stronger effect = lower value 0.98 | [5] 1 | S. cerevisiae deletion strains, locus YNR052C, strain pop2, stronger effect = lower value 1 | S. cerevisiae deletion strains, locus YOL012C, strain htz1 1.12 | S. cerevisiae deletion strains, locus YOL147C, strain pex11, stronger effect = lower value 0.99 | S. cerevisiae deletion strains, locus YOR061W, strain CKA2, stronger effect = lower value 0.996 | S. cerevisiae deletion strains, locus YOR069W, strain VPS5, stronger effect = lower value 0.987 | S. cerevisiae deletion strains, locus YOR136W, strain idh2, stronger effect = lower value 0.995 | S. cerevisiae deletion strains, locus YOR144C, strain elg1, stronger effect = lower value 0.989 | S. cerevisiae deletion strains, locus YOR184W, strain ser1, stronger effect = lower value 1 | S. cerevisiae deletion strains, locus YOR316C, strain cot1, stronger effect = lower value 0.985 | S. cerevisiae deletion strains, locus YPL241C, strain CIN2, stronger effect = lower value 1 | S. cerevisiae deletion strains, locus YPR119W, strain clb2, stronger effect = lower value 0.994 | S. cerevisiae deletion strains, locus YPR141C, strain kar3, stronger effect = lower value 0.981 | S. cerevisiae deletion strains, locus YPR163C, strain tif3, stronger effect = lower value 0.999 | S. cerevisiae deletion strains, locus YPR167C, strain met16, stronger effect = lower value 1.01 | S. cerevisiae deletion strains, strain wtn01, stronger effect = lower value 0.943 | S. cerevisiae strains, strain wild type, stronger effect = lower value 0.994

Reference: PubChem BioAssay AID1159580 (chemical genetic matrix, 2015)
